Laboratory results reported in PubChem BioAssay.
A number with no mark means an inactive call. For some of these results: Entries with a potency or affinity are not part of this list. Activity calls are given as the source filed them. Unless noted, the rule behind the calls is not given here.

Legend:
[1] = antimalarial activity against Dd2 strain (AID 2302;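 active = growth inhibition above 50% at the single 2 µM test dose, taken to imply half-maximal potency below 2 µM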;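 note: 0% = DMSO untreated growth and 100% = chloroquine plus artemisinin killed control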); conditions: P. falciparum Dd2 in RBCs, LDH growth readout, 72 h; at 2 µM; active compounds read high
[2] = human hepatoma cell viability loss – ATP luminescence, cytotoxicity control for P. falciparum antimalarial project, primary screen (AID 2303;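 active = inhibition above 50%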;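 note: 0% = DMSO wells and 100% = digitonin-killed cells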); conditions: HepG2 viability, 24-48 h, at 10 µM, active compounds read high
[3] = target: L-lactate dehydrogenase (Plasmodium falciparum (isolate CDC / Honduras)) (UniProt Q27743); test: PfLDH activity inhibition – cell lysate, 3D7 strain, counter-screen for P. falciparum growth inhibition project (AID 2304);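 note: 0% = vehicle and 100% = reference inhibitor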; conditions: P. falciparum 3D7 crude extract, LDH APAD/NBT absorbance; at 2 µM; active compounds read high
[4] = inhibition of 3D7 malaria parasite growth – strain 3D7 (AID 2306);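 note: 0% = DMSO wells and 100% = chloroquine plus artemisinin control wells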; conditions: P. falciparum 3D7 erythrocytic growth, LDH absorbance, 72 h; at 2 µM; active compounds read high
[5] = target: Calcium-dependent protein kinase 1 (Plasmodium falciparum (isolate 3D7)) (UniProt P62344); test: PfCDPK1 kinase inhibitors, biochemical, TCAMS library (AID 1159585; cut-off not given, nearly all actives have IC50 up to about 0.98 µM;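 note: inhibitors leave more ATP so luminescence rises with inhibition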); conditions: recombinant PfCDPK1, Kinase-Glo ATP depletion luminescence
[6] = target: Plasmodium falciparum protein kinase 6 (PK6, PF3D7_1337100) (UniProt Q8IDW1); test: PfPK6 kinase inhibitors, biochemical, TCAMS library (AID 1159586); conditions: recombinant PfPK6, Kinase-Glo ATP depletion luminescence
[7] = target: Protein kinase 7 (PK7), Plasmodium falciparum 3D7 (PF3D7_0213400) (UniProt Q7YTF7); test: inhibition of Plasmodium PK7 catalytic activity – biochemical, TCAMS antimalarial set, Kinase-Glo luminescence (AID 1159587); conditions: recombinant PfPK7, Kinase-Glo ATP depletion luminescence
[8] = target: Calcium-dependent protein kinase 4 (Plasmodium falciparum (isolate 3D7)) (UniProt Q8IBS5); test: PfCDPK4 kinase inhibitors, biochemical, TCAMS library (AID 1159588; cut-off not given, nearly all actives have IC50 up to about 0.91 µM); conditions: recombinant PfCDPK4, Kinase-Glo ATP depletion luminescence
Chain of Calcium-dependent protein kinase 4 (Plasmodium falciparum (isolate 3D7)) (Q8IBS5 whole entry, looked up): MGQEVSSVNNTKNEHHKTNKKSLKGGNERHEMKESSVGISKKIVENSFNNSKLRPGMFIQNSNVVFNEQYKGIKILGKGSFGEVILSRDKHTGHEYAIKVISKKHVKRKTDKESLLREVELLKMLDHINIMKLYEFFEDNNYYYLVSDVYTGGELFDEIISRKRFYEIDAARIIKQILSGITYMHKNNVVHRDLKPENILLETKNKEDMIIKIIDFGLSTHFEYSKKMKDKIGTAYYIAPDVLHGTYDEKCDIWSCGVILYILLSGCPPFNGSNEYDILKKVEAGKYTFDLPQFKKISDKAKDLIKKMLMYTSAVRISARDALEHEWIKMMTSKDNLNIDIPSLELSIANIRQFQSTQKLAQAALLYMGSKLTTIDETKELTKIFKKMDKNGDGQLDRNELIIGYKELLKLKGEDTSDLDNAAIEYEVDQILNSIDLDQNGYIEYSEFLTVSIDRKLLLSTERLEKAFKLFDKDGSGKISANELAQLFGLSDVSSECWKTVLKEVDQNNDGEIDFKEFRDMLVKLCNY

Chain of Plasmodium falciparum protein kinase 6 (PK6, PF3D7_1337100) (Q8IDW1 1-305): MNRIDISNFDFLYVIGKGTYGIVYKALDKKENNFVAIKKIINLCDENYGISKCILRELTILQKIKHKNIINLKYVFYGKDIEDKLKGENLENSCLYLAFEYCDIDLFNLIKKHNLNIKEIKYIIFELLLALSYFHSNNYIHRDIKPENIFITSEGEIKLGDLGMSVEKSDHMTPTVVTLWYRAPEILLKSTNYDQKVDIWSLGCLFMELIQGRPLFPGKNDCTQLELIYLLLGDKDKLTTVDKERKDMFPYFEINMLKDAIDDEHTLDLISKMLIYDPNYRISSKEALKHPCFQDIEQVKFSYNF
Chain of Protein kinase 7 (PK7), Plasmodium falciparum 3D7 (PF3D7_0213400) (Q7YTF7 1-343): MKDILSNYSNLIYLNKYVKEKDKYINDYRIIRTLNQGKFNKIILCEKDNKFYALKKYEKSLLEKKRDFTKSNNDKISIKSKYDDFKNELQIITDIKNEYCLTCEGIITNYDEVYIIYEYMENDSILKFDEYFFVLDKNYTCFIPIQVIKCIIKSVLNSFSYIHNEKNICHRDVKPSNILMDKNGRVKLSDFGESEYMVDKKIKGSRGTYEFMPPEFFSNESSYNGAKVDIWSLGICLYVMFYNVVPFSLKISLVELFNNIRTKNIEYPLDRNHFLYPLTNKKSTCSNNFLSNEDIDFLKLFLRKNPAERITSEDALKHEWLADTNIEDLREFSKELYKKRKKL
Chain of Calcium-dependent protein kinase 1 (Plasmodium falciparum (isolate 3D7)) (P62344 whole entry, looked up): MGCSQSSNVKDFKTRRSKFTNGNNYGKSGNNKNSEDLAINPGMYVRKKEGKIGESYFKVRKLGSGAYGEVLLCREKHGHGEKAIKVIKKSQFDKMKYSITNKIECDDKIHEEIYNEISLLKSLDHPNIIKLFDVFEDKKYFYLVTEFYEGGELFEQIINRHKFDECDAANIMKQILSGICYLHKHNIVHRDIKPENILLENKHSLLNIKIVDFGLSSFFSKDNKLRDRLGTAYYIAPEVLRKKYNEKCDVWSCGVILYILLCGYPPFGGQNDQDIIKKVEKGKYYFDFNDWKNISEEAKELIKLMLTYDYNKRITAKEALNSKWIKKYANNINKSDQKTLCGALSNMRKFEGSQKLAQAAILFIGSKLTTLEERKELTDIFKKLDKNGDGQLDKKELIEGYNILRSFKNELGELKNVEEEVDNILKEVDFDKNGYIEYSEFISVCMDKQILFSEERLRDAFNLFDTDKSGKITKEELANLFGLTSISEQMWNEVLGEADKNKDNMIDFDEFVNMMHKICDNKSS
Chain of L-lactate dehydrogenase (Plasmodium falciparum (isolate CDC / Honduras)) (Q27743 whole entry, looked up): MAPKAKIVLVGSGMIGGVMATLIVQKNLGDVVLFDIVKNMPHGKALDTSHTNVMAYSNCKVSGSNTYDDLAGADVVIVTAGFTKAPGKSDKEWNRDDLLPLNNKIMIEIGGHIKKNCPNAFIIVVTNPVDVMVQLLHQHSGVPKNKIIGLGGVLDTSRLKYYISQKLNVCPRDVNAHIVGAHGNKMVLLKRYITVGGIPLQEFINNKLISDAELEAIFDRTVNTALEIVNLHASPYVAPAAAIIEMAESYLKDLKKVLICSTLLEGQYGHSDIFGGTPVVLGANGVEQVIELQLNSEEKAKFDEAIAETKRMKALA

Row | SMILES | growth inhibition [1] | inhibition [2] | inhibition [3] | growth inhibition [4] | outcome [5] | outcome [6] | outcome [7] | outcome [8]
1 | CCCNc1nc(Nc2ccccc2C)nc2ccccc12 | 64% (active) | 13% | 1% | 95% (active) | inactive | inactive | inactive | inactive
2 | COc1cc2c(cc1OC)CN(CCCCc1ccc(NC(=O)c3cc(Cl)cc(Cl)c3)cc1)CC2 | 4% | 21% | -3% | 95% (active) | inactive | inactive | inactive | inactive
3 | Nc1c2nc(-c3c(F)cccc3Cl)[nH]c(=O)c2nc(=O)n1-c1ccccc1 | 0% | 52% (active) | 2% | 95% (active) | inactive | inactive | inactive | inactive
4 | CS(=O)(=O)c1cccc(-c2cnc(N)c3cc(-c4ccc5c(c4)OCO5)ccc23)c1 | 23% | 37% | 1% | 91% (active) | inactive | inactive | inactive | inactive
5 | CC(C)NCc1ccc(-c2cccc(CN3CCC(c4ccccc4)CC3)c2)c(C(=O)NCC2CCCCC2)c1 | 76% (active) | 42% | -5% | 98% (active) | inactive | inactive | inactive | inactive
6 | CN1CCCC1CCNCc1cccc(-c2cnc(N(C)C3CCCCC3)nc2)c1 (stereo not given) | 95% (active) | 98% (active) | 2% | 99% (active) | inactive | inactive | inactive | inactive
7 | Nc1nc(N)c2c(ccc3c2ccn3Cc2ccccn2)n1 | 94% (active) | 66% (active) | -1% | 90% (active) | inactive | inactive | inactive | inactive
8 | O=C(C=Cc1ccc(Cl)c(Cl)c1)NCCCCCN1CCC(CCNC(=O)c2sc3ccccc3c2Cl)CC1 | 6% | 27% | -5% | 88% (active) | inactive | inactive | inactive | inactive
9 | Cc1ccc(Cl)c2sc(N3CCN(C(=O)c4ccc([N+](=O)[O-])o4)CC3)nc12 | 94% (active) | 21% | -5% | 97% (active) | inactive | inactive | inactive | inactive
10 | COc1ccc2nccc([C@@H](O)CN3CCC(NC(=O)/C=C/c4cc([N+](=O)[O-])ccc4OC)CC3)c2c1 | 76% (active) | 12% | -1% | 99% (active) | inactive | inactive | inactive | inactive
11 | CC(C)(C)OC(=O)Nc1cccc(-c2csc(N=C(N)N)n2)c1 | 83% (active) | 4% | 2% | 97% (active) | inactive | inactive | inactive | inactive
12 | CN(Cc1cccc(C#N)c1)C1CCN(c2cc(NC(=O)c3cccc(F)c3)ccn2)CC1 | 15% | -1% | -3% | 98% (active) | inactive | inactive | inactive | inactive
13 | O=C(NC1CCN(Cc2ccccc2)CC1)c1cc(-c2cccnc2)nc2ccc(Cl)cc12 | 26% | -3% | 1% | 97% (active) | inactive | inactive | inactive | inactive
14 | COc1cccc2c(NN=Cc3ccc(Cl)cc3)ccnc12 | 39% | 26% | 5% | 99% (active) | inactive | inactive | inactive | inactive
15 | CCN(CC)CCN(Cc1ccc(-c2ccc(C(F)(F)F)cc2)cc1)C(=O)Cn1c(CCc2ccc(F)c(F)c2F)nc(=O)c2cccnc21 | 20% | 29% | -3% | 89% (active) | inactive | inactive | inactive | inactive
16 | CCCCC1(NC(=O)[C@@H](Nc2ccc(C#N)c3ccccc23)C2CCCCC2)CCCCC1 | 84% (active) | 8% | 0% | 91% (active) | inactive | inactive | inactive | inactive
17 | Cc1nn(-c2ccccc2)c2sc(C(=O)N(CCCN(C)C)c3nc(-c4ccccc4)cs3)cc12 | 36% | 99% (active) | -2% | 95% (active) | inactive | inactive | inactive | inactive
18 | CCc1c(C)nc(-n2nc(C)cc2NC(=O)C(CC)c2ccccc2)[nH]c1=O (stereo not given) | 93% (active) | 41% | -1% | 97% (active) | inactive | inactive | inactive | inactive
19 | CC(=O)N1N=C(c2ccc(F)cc2)Sc2c1nc(-c1ccccc1)n2C(C)=O | 67% (active) | -11% | -1% | 99% (active) | inactive | inactive | inactive | inactive
20 | Cc1nc(-c2cccc(NC(C)C(=O)Nc3cc(C(F)(F)F)ccc3N3CCOCC3)c2)cs1 (stereo not given) | 97% (active) | 3% | -2% | 82% (active) | inactive | inactive | inactive | inactive
